Data on 54 compounds can be found in PubChem BioAssay AID1259400 (National Center for Advancing Translational Sciences (NCATS), 2018).

“And” between values parts separate entries of the source, which are not always exact repeats. Equal entries are not always repeated. In all, about 350,000 compounds went through this assay and about 2,100 (0.6%) were called active. Roughly 1% stayed inconclusive and do not appear here.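 The calls were made as follows: active = activity change of -60% or lower, but not beyond a set lower limit; inconclusive = change between -60% and -40%, or beyond the set limit; inactive = change above -40%.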 The entries come from a sample that favours actives as a whole. Where a structure was tested more than once in an assay, its records may differ in their call.
% is scaled to controls: 0 for no effect and ±100 for the full control effect.

Sequence of Relaxin receptor 1 (Homo sapiens) (Q9HBX9 whole entry, looked up): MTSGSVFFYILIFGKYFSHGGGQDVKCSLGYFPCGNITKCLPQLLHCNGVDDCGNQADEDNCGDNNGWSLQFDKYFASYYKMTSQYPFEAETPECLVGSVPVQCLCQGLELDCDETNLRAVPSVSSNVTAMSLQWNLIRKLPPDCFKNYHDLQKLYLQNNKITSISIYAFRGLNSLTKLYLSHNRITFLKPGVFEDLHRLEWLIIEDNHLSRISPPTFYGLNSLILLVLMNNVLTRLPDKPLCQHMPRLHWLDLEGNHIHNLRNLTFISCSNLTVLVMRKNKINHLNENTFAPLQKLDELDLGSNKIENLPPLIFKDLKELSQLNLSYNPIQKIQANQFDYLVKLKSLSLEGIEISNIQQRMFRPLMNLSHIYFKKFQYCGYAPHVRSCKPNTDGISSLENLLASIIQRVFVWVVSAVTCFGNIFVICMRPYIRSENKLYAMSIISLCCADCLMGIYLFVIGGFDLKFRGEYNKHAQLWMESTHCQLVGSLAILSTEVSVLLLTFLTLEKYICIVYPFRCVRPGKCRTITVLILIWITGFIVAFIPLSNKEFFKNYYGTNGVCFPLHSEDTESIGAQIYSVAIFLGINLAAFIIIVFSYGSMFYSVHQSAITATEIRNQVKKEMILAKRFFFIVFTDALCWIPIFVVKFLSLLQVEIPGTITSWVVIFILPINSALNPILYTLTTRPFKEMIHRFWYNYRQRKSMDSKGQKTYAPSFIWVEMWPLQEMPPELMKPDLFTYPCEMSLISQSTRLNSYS

In this assay the target is Relaxin receptor 1 (Homo sapiens) (UniProt Q9HBX9). Description: qHTS Assay for Antagonists of the Relaxin Receptor RXFP1. Conditions: HEK293-RXFP1, relaxin-stimulated cAMP HTRF, 30 min; at 57.5 µM; stronger effect = lower value. From the text:
The relaxin hormone is involved in the variety of biological functions in normal tissues and diseases. The role of relaxin is well-established in female reproduction and parturition, mammary gland and endometrial development, maintenance of myometrial quiescence during pregnancy. Relaxin signaling through its G protein-coupled receptor (GPCR) RXFP1 results in ECM remodeling through regulation of collagen deposition, cell invasiveness, proliferation and overall tissue homeostasis. […] Recombinant human relaxin (rhRlx) is currently being tested in clinical trials as a protective agent in congestive heart failure, in treating severe preeclampsia, and as an anti-fibrotic agent in various organs. […] Upon relaxin binding RXFP1 activation leads to the activation of adenylate cyclase (AC) via G?s. cAMP will activate PKA, which phosphorylates many signaling proteins. Thus, detection of cAMP increase is an easy and reliable indication of relaxin receptor activation. To screen for antagonists of the relaxin receptor, a HEK293T cell line stably transfected with RXFP1 was used. RXFP1 activation by relaxin in presence of various concentrations of tested compounds was assayed by changes in cAMP levels as detected with a time-resolved fluorescence energy transfer (TR-FRET) cAMP detection kit.
For the primary screening, we used HTRF(R) (Homogenous Time-Resolved Fluorescence) cAMP HiRange assay (Cisbio Bioassays, 62AM6PEJ). Presence of cAMP in the cell lysate disrupts binding between the Cryptate-labeled anti-cAMP and d2-labeled cAMP pair, leading to a decrease in TR-FRET signal. The libraries were screened at two doses (57microM and 11microM), followed by a confirmation of the hits at 7-point serial dilution in the range of final concentrations [57microM - 78nM]. Data were normalized to the controls for basal activity (buffer only) and 100% activity (5 nM porcine relaxin). The EC50 values were determined from concentration-response data modeled with the standard Hill equation. NCGC Assay Protocol Summary: HiHEK (Hawaiian HEK293 LGR7 stably transfected with human RXFP1) were grown in the following media: DMEM+10%FBS+Pen/Strep + Geneticin (1mg/ml). For the assay, the cells were seeded in DMEM+Pen/Strep (with no serum & selective antibiotics) at 2,100 cells/ 3microl/well with MultiDrop Combi dispenser (Thermo Scientific, Logan, UT) onto white tissue culture treated solid bottom1536-well plates (Greiner #789173-F) and allowed to attach/recover overnight at 37 degrees C, 5% CO2. Next, 23nl/well of compound solutions in DMSO were transferred into wells with a pintool (Kalypsis, San Diego, CA). […] EC80 (relaxin at 50pM final concentration) was dispensed to the rest of the plate except columns 1&2 which were used as a negative control (EC0, buffer only), 1microl/well also. The cells were stimulated by relaxin in the presence of compounds for 30 minutes at 37 degrees C, 5% CO2. The detection reagents were prepared individually by dilution in Lysis buffer (supplied with the assay kit) just prior to dispensing. 1microl/well of cAMP-d2 and 1microl/well anti-cAMP-Eu3+-Cryptate antibodies were added simultaneously with BioRAPTR FRDtrade mark Workstation (Beckman Coulter). The plates were incubated at ambient temperature for 30 minutes and, then, FRET signal was read on Envision plate reader (PerkinElmer, Waltham, MA), at wavelengths 340nm (excitation), 615nm & 665nm (emission of donor and acceptor channels respectively).
(In general: In qHTS, concentration-response curves come from the screen itself.)
Consider `O=C(Nc1ccncc1)c1ccccc1[N+](=O)[O-]`, for which the activity change, negative = inhibition is 11.1% (inactive). `CCN(CC)S(=O)(=O)c1nnc(NC(=O)COc2ccccc2Cl)s1`: the activity change, negative = inhibition is -10.5% (inactive). As to `CC(C)OCC(O)CN1CCN(C(c2ccccc2)c2ccccc2)CC1` (centres undefined), the activity change, negative = inhibition is -2.44% (inactive). On to `CC(NCc1ccccc1OC1CCCC1)c1ccccc1` (centres undefined), for which the activity change, negative = inhibition was -60.9% (active).

In the case of `Cc1ccc(-c2cc(C(=O)Oc3ccccc3Cl)no2)cc1C`, the activity change, negative = inhibition is -12.2% (inactive).

In the case of `Cc1nnc(N/N=C/C2CC=CCC2)[nH]c1=O` (centres undefined), the activity change, negative = inhibition was -71.6% (active). In the case of `O=C(N/N=C/c1ccc(O)c(O)c1)C1c2ccccc2Oc2ccccc21`, the activity change, negative = inhibition was -17.9% (inactive). The value for `CCC(CC)NC(=O)/C=C/c1cccc([N+](=O)[O-])c1` was 5.58% (inactive); that for `Cc1ccc(C(C(=O)NCC2CCCO2)N(C(=O)c2snc(C(N)=O)c2N)c2ccc(C(C)C)cc2)o1` (centres undefined) was -74% (active); that for `Cc1ccc(Cl)cc1NC(=O)C(C)n1nnc2sc(-c3ccccc3)cc2c1=O` (centres undefined) was -12.2% (inactive). On to `CC1(C)CC(N2CCN(C(c3ccccc3)c3ccccc3)CC2)=CC(=[N+]2CCCCC2)C1`, for which the activity change, negative = inhibition was -86.5% (active). On to `CC(C)S(=O)(=O)c1oc(-c2ccc(F)cc2)nc1S(=O)(=O)c1ccc(F)cc1`, for which the activity change, negative = inhibition is -89.7% (active). The value for `COc1ccc2c(c1)Cc1sc(NC(=O)c3ccccc3Br)nc1-2` was -16.9% (inactive); that for `CN1CC[C@H](c2c(O)cc(O)c3c(=O)cc(-c4ccccc4Cl)oc23)[C@H](O)C1` was -7.55% (inactive); that for `C[N+](C)(CCOc1ccccc1)Cc1cccs1` (tested in a mixture with another compound) was 10.6% (inactive).

Turning to `CCOC(=O)C1Cn2c(nc3c(c2=O)C(C)(CC)Cc2ccccc2-3)S1` (centres undefined), the activity change, negative = inhibition is -6.89% (inactive).

On to `Cn1cnnc1SCC(=O)Nc1ccc(N2CCOCC2)cc1`, for which the activity change, negative = inhibition was -11.8% (inactive). Regarding `CCOC(=O)c1c(C)[nH]c(CCC(=O)NCCCN2CCN(c3cc(C)ccc3C)CC2)c1C`, the activity change, negative = inhibition is -33.7% (inactive). Turning to `COc1cc(/C=C/C(N)=O)cc(OC)c1OC`, the activity change, negative = inhibition is -9.25% (inactive).

For the compound `C[C@@H]1CCC[C@H](C)N1CCCC(O)(c1ccccc1)c1ccccn1` (some centres undefined), the activity change, negative = inhibition is 5.21% (inactive). For the compound `COc1ccc(S(=O)(=O)NCC(c2ccc(N(C)C)cc2)N2CCc3ccccc32)cc1OC` (centres undefined), the activity change, negative = inhibition is -3.43% (inactive). For the compound `CCc1nc2ccc(C(=O)N3CCN(c4cc(Cl)ccc4C)CC3)cc2nc1CC`, the activity change, negative = inhibition was -64.4% (active). Take `FC(F)(F)c1cccc(N/N=C/c2ccccc2)c1`: the activity change, negative = inhibition is 6.38% (inactive). With `Cc1cc(NC(=O)CSc2nnc(-c3ccc(Cl)s3)o2)no1`, the activity change, negative = inhibition is -21% (inactive). On to `COc1ccc(CCC(=O)NCCc2csc(-c3ccc(Cl)cc3)n2)cc1`, for which the activity change, negative = inhibition was -21.7% (inactive).

Consider `CCc1ccc(N2C(=O)CN(S(=O)(=O)CC)CC2(C)C(=O)NC2CCCCC2)cc1` (centres undefined), for which the activity change, negative = inhibition was 4.08% (inactive).

For `CC(C)(C)c1ccc(S(=O)(=O)Nc2ccc(O)c(Sc3nc4ccccc4s3)c2)cc1`, the activity change, negative = inhibition was -31% (inactive).

For the compound `COc1ccc(-c2nc(CCNC(=O)c3ccc(Br)o3)cs2)cc1`, the activity change, negative = inhibition is -32.7% (inactive) and -89.7% (active). As to `O=C(Nc1c(C(=O)N2CCN(c3ccc(F)cc3)CC2)oc2ccccc12)c1ccco1`, the activity change, negative = inhibition was -14.5% (inactive). For `CN1CCc2ccccc2C1Cc1ccccc1NC(=O)c1sc2ccccc2c1Cl` (centres undefined), the activity change, negative = inhibition is 5.13% (inactive). Take `Cc1ccccc1CNC(=O)CCC(=O)N1Cc2ccccc2Oc2ncccc21`: the activity change, negative = inhibition was -120% (active). As for `CCN1CCN(c2ncnc3c2cnn3-c2ccc(C)c(C)c2)CC1`, the activity change, negative = inhibition is -9.99% (inactive). `O=C(Nc1nc(-c2ccco2)c(-c2ccco2)s1)c1ccco1`: the activity change, negative = inhibition was -61.6% (active).

As to `O=C(N/N=C/c1ccco1)c1csc2c1CCCC2`, the activity change, negative = inhibition was -11.1% (inactive). Turning to `O=C(CSc1nc2c(c(=O)[nH]1)CN(Cc1ccc(F)cc1)CC2)Nc1ccccc1Cl`, the activity change, negative = inhibition is -5.69% (inactive).

As for `CCCn1c2ccccc2c2cnn(CC(=O)N3CCCC(C(=O)OCC)C3)c(=O)c21` (centres undefined), the activity change, negative = inhibition was 3.38% (inactive). Turning to `O=C(NCCN1CCOCC1)c1ccc2c(c1)N(Cc1cccc(Cl)c1)C(=O)c1ccccc1S2(=O)=O`, the activity change, negative = inhibition is 2.8% (inactive). Turning to `O=C(COC(=O)c1ccccn1)NNC(=O)c1ccc([N+](=O)[O-])cc1`, the activity change, negative = inhibition was -74.5% (active). As to `COc1ccc(CNC(=O)CSCc2nc(-c3ccccc3F)oc2C)cc1`, the activity change, negative = inhibition is -25.8% (inactive). The value for `Cc1ccc(CCNC(=O)c2nnc(Cc3cccc(F)c3)o2)cc1` was -3.15% (inactive); that for `COC(=O)c1ccc(NC(=O)c2cnn(-c3ccc(Cl)cc3)c2C2CCN(C(=O)OC(C)(C)C)CC2)cc1` was -12.3% (inactive). The value for `COc1cccc(C(c2c(O)cc(C)n(Cc3ccco3)c2=O)N2CCN(c3ccccc3)CC2)c1` (centres undefined) was -4.37% (inactive); that for `CC(C)c1ccc(Nc2nnc(SCC(=O)c3nnc(-c4ccccc4)o3)s2)cc1` was -83.3% (active). As to `COc1ccc(NC(=O)CSc2nccn2C2CCCC2)cc1OC`, the activity change, negative = inhibition was 6.9% (inactive).

Take `COC(=O)CSc1nnc(-c2cccnc2)o1`: the activity change, negative = inhibition was 5.1% (inactive). Turning to `Cc1cccc(NC(c2cccc(F)c2)c2ccc3ccc(C)nc3c2O)n1` (centres undefined), the activity change, negative = inhibition was -1.75% (inactive). As to `COCCCNC(=O)c1c(NC(=O)c2cc(=O)c3cc(C)c(C)cc3o2)sc2c1CCCC2`, the activity change, negative = inhibition was -4.73% (inactive).

For the compound `CCOC(=O)c1c(C)oc2nc(C)nc(N3CCN(c4ccc(OC)cc4)CC3)c12`, the activity change, negative = inhibition was -3.52% (inactive). In the case of `Cc1noc(/C=C/N(C)C)c1S(=O)(=O)N1CCCC(C(=O)Nc2cccc(F)c2)C1` (centres undefined), the activity change, negative = inhibition was -3.51% (inactive). Then `O=[N+]([O-])c1c(NCCO)cc(Sc2nc3ccccc3s2)c2nonc12`, with -71% (active); and `Cc1cc(C)c2oc(C(=O)Nc3ccc(S(=O)(=O)N(C)c4ccccc4)cc3)cc(=O)c2c1`, with -2.14% (inactive); and `Fc1ccc(Nc2nc(SCc3ccccc3Cl)nc3ccccc23)cc1`, with -23.1% (inactive). For the compound `c1ccc(CCc2ccccn2)cc1`, the activity change, negative = inhibition was -14.5% (inactive). Regarding `O=C(CN1CCN(c2ccc(Cl)cc2)CC1)c1ccccc1`, the activity change, negative = inhibition was 6.85% (inactive).
